Bioassay records as filed in PubChem.
Shown are actives, neighbours in structure and some others; about 8% of the full set was active somewhere.
FMDV inh: High Throughput Screening for Foot and Mouth Disease Virus Antivirals. FMDV antiviral cell-based qHTS. Potency, µM (titrated, usually from 57.9 µM), most hits filed as inhibitors. 1.2% of 410,000 active. AID 1159524, 2015; calls by dose curve; tested in HEK293T cells; also: read-out not given here; nearly all actives have a fitted effect of over 45% in size
Marburg entry inh: qHTS for inhibitors of binding or entry into cells for Marburg Virus; Marburg virus pseudotyped entry inhibition, cell reporter; Potency, µM (highest dose often 37.8 µM), usual class: inhibitors; 1.8% of 300,000 active; calls by dose curve; tested in HEK293 cells
SARS PLpro yeast: qHTS of Yeast-based Assay for SARS-CoV PLP | S. cerevisiae expressing SARS-CoV PLpro, growth rescue | Potency, µM (doses to about 32.9 µM), usual class: activators | 0.19% of 330,000 active | AID 485353, 2010; calls by dose curve; also: nearly all actives have a fitted effect of over 55% in size
HCMV inh: qHTS Assay for inhibitors of the human cytomegalovirus (HCMV) | AID 1259415, 2018 | activity change, negative = inhibition, % at 57.5 µM | HFF cells, HCMV-luciferase reporter, 72 h; hits give low values | 4.5% of 410,000 active; in the data active = activity change below about -60%; inconclusive = no clear call, values can overlap the other calls; inactive = above about -39%
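Steps: HFFs plated, 16 h 37C; compounds added; HCMV-luciferase added to MOI 1 PFU/cell; 72 h 37C; OneGlo reagent, 5 min room temperature; luminescence read, normalized to controls.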
HCV inhibitor: qHTS Assay for Inhibitors of Hepatitis C Virus (HCV). Huh7.5.1 HCVcc-Cre infection, luciferase reporter, 44 h. Potency, µM (titrated, usually from 41.8 µM), hits mostly inhibitors. 3.4% of 340,000 active. AID 651820, 2012; active = well fitted inhibition curve with a large enough effect; inconclusive = small, poorly fitted or top-dose-only effect, or another doubt; inactive = no such curve, though single readings can be large or run the other way
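A cell-based infection assay in which seeded cells (1,000 per well) receive test compound after 4 h, are inoculated with HCVcc-Cre at approximately 0.5 moi, and are incubated 44 h before luminescence detection.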
LASV entry inh: qHTS for Inhibitors of binding or entry into cells for Lassa Virus | Lassa virus pseudotype entry inhibition, cell reporter | Potency, µM (titrated, usually from 37.9 µM), usual class: inhibitors | 1.2% of 300,000 active | AID 540256, 2011; calls by dose curve; tested in HEK293 cells; also: nearly all actives have a fitted effect of over 50% in size
Hits are given with their value; – = inactive; ? = inconclusive; · = not tested or not shown.

SMILES	FMDV inh	Marburg entry inh	SARS PLpro yeast	HCMV inh	HCV inhibitor	LASV entry inh
CC(=O)c1cccc(NC(=O)CN2C(=O)CC(c3ccc(C)cc3C)=Nc3ccccc32)c1	–	·	·	–	·	?
C=CCCC1CN(Cc2ccc(OC)cc2)S(=O)(=O)c2c(Oc3cc(C)c(C)c(C)c3)cccc2O1 (centres undefined)	·	·	·	–	·	–
CC(C)(C)c1cc(C(c2cccnc2)N2CCN(CCO)CC2)cc(C(C)(C)C)c1O (centres undefined)	·	?	–	-102	10µM	?
CCOC(=O)[C@]12Cc3cc(C)ccc3[C@H]1N(Cc1ccccc1)C(=O)c1cc(F)c(F)cc12	11.2µM	·	·	-108.7	·	·
Cc1cc(Nc2sc(C(=O)c3ccc(F)cc3)c(N)c2C(=O)Nc2ccc(F)cc2)ccc1Cl	10µM	·	·	-107.5	·	?
Cc1ccc(NC(=O)CSc2ncnc3ccccc23)cc1S(=O)(=O)N1CCCCC1	15.8µM	?	–	–	?	?
CC[C@@H](O)C[C@H]1CCC[C@@]2(C[C@@H]3OC(=O)/C=C/[C@@](C)(O)[C@@H](O)[C@H](C)[C@@H](O)[C@H](OC4CCC(N(C)C)C(C)O4)[C@@H](O)[C@](C)(O)CCCCC/C=C/[C@@H]4CC(C)(C)O[C@@]4(O)C[C@H](O2)[C@H]3C)O1 (some centres undefined)	?	–	·	-97	?	?
COc1cc2c(cc1OC)CN(C(=O)[C@@H]1C[C@H](NCc3cn(C)c4ccccc34)CN1C1Cc3ccccc3C1)CC2	–	·	·	·	·	·
CCC1(C2CCN(C(=O)c3cc(F)ccc3F)CC2)NC(=O)N(CCc2scnc2C)C1=O (centres undefined)	–	·	·	·	·	·
Cc1ccc([N+](=O)[O-])cc1S(=O)(=O)NCCc1c(C)[nH]c2ccccc12	–	–	–	–	–	–
Cc1nn2c(=O)cc(COC(=O)c3ccccc3NC(=O)C(C)C)nc2s1	?	·	·	–	·	–
Cn1c(SCC(=O)NC(C)(C)C)nnc1-c1ccc(C(C)(C)C)cc1	·	–	–	-60	?	–
Cc1ccc(Cn2ncc3c(N4CCCC4)ncnc32)cc1	–	–	–	–	?	–
CCN1C(=O)/C(=C/c2ccc(N(CC)CC)cc2OC)C(=O)NC1=S	35µM	·	–	–	–	·
Cc1nn(Cc2c(F)c(F)c(F)c(F)c2F)c(C)c1NC(=O)c1ccc(COc2ccccc2Cl)o1	–	?	–	-65.9	15.8µM	?
COc1ccc(C=C(c2nc3ccccc3s2)c2nc3ccccc3s2)cc1O	–	?	–	-83	?	?
CCCCc1c(-c2ccccc2OC)ncn1CCc1ccccc1	?	·	·	–	·	·
CC(=O)c1ccc(N2CCN(S(=O)(=O)c3ccc4c(c3)CC(C)N4C(=O)C3CC3)CC2)cc1 (centres undefined)	?	·	–	–	3.5µM	·
O=C(Nc1cc(Sc2nc3ccccc3s2)cc([N+](=O)[O-])c1)c1ccccc1	?	?	–	–	?	–
COc1ccc(NC(=O)c2c(NCc3sccc3C)sc3c2CCCCC3)c(OC)c1	–	·	·	–	·	–
Cc1nc(N2CCCCC2)c2c(C)c(C(=O)Nc3cccc(C(F)(F)F)c3)sc2n1	?	·	–	-60	25µM	·
C=CCc1ccc(OCC(O)CN2CCN(Cc3ccc(Cl)cc3)CC2)c(OC)c1 (centres undefined)	–	8.2µM	–	?	?	?
CN(C)c1ncc2nc(CCc3ccccc3)c(=O)n(-c3ccccc3)c2n1	–	·	·	·	·	·
O=[N+]([O-])c1cc(-c2ncccn2)c([N+](=O)[O-])s1	40µM	?	–	–	?	?
Cc1ccc(/C=C/C(=O)Nc2ccc(Oc3ccccc3)cc2)o1	–	?	–	–	11.2µM	–
SMILES	FMDV inh	Marburg entry inh	SARS PLpro yeast	HCMV inh	HCV inhibitor	LASV entry inh
CC(NC(=S)NCCc1ccccc1)C(c1cccs1)N1CCN(Cc2ccccc2)CC1 (centres undefined)	?	?	–	-81	7.9µM	?
C=C1N(S(=O)(=O)C(F)(F)F)CCC12CN(S(=O)(=O)c1ccc(C)cc1)c1ccccc12 (centres undefined)	·	·	·	-70	·	·
CC(C)(CSc1ncccn1)NS(=O)(=O)c1ccccc1	–	–	–	–	–	–
COc1cccc2c1C(CCCC(=O)O)CCC2 (centres undefined)	–	–	·	–	–	?
COc1cc(/C=C2/SC(=O)NC2=O)ccc1OC(=O)c1ccco1	–	–	–	–	–	–
Cc1cccc(OCC(=O)N(Cc2cccc(Cl)c2)Cc2ccco2)c1C	–	?	·	–	·	–
Cc1ccc(N(CC(=O)NCCc2ccccc2)S(=O)(=O)N(C)C)cc1	–	–	·	–	·	–
CCOc1ccc(C(=O)Nc2nnc(S(=O)(=O)N(CC)c3ccccc3C)s2)cc1	–	·	·	–	·	–
COc1ccc2c(c1)[C@@H](NC(=O)C(F)(F)F)C1CCCCC21c1ccccc1 (some centres undefined)	·	–	·	·	·	·
CCOC(=O)N1CCN(C(=O)c2ccc3c(=O)n(-c4ccccc4F)c(=S)[nH]c3c2)CC1	–	–	–	–	–	–
